For some assays here: Entries with a potency or affinity are not part of this list. The source made the active and inactive calls.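 Rule for the calls, unless noted: active = earlier screen potentiator hit that boosts the TRPC4 ion channel at some dose, with a dose response; inactive = no potentiation, no dose response, or not a prior hit.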
Key:
[1] = tested on: TRPC4 beta (transient receptor potential cation channel C4), mouse; assay: activators of mouse TRPC4 channel, confirmation, cell-based, Fluo4 calcium, HEK293 TRPC4beta/mu-opioid, duplicates, 10 µM (AID 2426;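 active = fluorescence ratio normalized to control raised more than 50% in primary screen plus both repeat runs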); conditions: Fluo4 calcium fluorescence, at 10 µM; hits give high values
[2] = tested on: transient receptor potential cation channel C4 beta (TRPC4), mouse; assay: activators of mouse TRPC4 channel, confirmation, cell-based, second round, Fluo4, HEK293 TRPC4beta/mu-opioid, 1 µM (AID 2461;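 active = primary screen active and over 50% activation in each of two duplicate runs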); conditions: Fluo4 calcium fluorescence, at 1 µM; hits give high values
[3] = tested on: TRPC4 (transient receptor potential cation channel C4 beta), mouse; assay: positive allosteric modulators of mouse TRPC4, confirmation, cell-based, second round, Fluo-4, HEK293 TRPC4beta/mu-opioid, 1 µM (AID 2554;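 active = primary screen hit whose fluorescence ratio, in both repeats, exceeds the weak agonist control mean by 3 SD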); conditions: DAMGO EC20, Fluo-4 calcium flux, at 1 µM; hits give high values
[4] = tested on: TRPC4 beta (transient receptor potential cation channel C4), mouse; assay: positive allosteric modulators of mouse TRPC4, confirmation, cell-based, Fluo-4, HEK293 TRPC4beta/mu-opioid (AID 2555;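 active = primary screen hit whose calcium fluorescence ratio, in both repeats, exceeds the weak agonist control mean by 3 SD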); conditions: DAMGO EC20, Fluo-4 calcium flux, at 10 µM; hits give high values
[5] = target: Short transient receptor potential channel 4 (Mus musculus) (UniProt Q9QUQ5); assay: inhibitors of mouse TRPC4 channel, confirmation, cell-based, Fluo4, HEK293 TRPC4beta/mu-opioid (AID 2636;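 active = calcium signal cut by more than 3 SD below the full-agonist control yet still positive, in both repeats and the earlier primary screen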); conditions: DAMGO, Fluo4 calcium flux, at 10 µM; hits give high values
[6] = target: Short transient receptor potential channel 4 (Mus musculus) (UniProt Q9QUQ5); assay: inhibitors of mouse TRPC4 channel, confirmation, cell-based, second round, Fluo4, HEK293 TRPC4beta/mu-opioid, 1 µM (AID 2637;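 active = calcium signal ratio cut to more than 3 SD under the fully stimulated control mean yet still positive, in both repeats and the primary screen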); conditions: Fluo4 calcium flux, DAMGO, at 1 µM; hits give high values
[7] = target: Short transient receptor potential channel 4 (Mus musculus) (UniProt Q9QUQ5); assay: mouse TRPC4 channel activators, dose response, cell-based, HEK293 TRPC4/mu-opioid, Fluo-4 calcium (AID 434937;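 active = primary screen activator hit with a dose response curve and TRPC4 channel activation at any tested dose; inactive = no activation, no dose response, or not a primary hit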)
[8] = target: Short transient receptor potential channel 4 (Mus musculus) (UniProt Q9QUQ5); assay: TRPC4 positive allosteric modulators, dose response, cell-based, HEK293 TRPC4/mu-opioid, Fluo-4 calcium, EC20 DAMGO (AID 434941);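 note: calcium entry triggered by an EC20 dose of DAMGO at the co-expressed mu-opioid receptor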
[9] = target: Short transient receptor potential channel 4 (Mus musculus) (UniProt Q9QUQ5); assay: mouse TRPC4 channel inhibitors, dose response, cell-based, HEK293 TRPC4/mu-opioid, Fluo-4 calcium (AID 434942;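 active = primary screen inhibitor hit that blocks the TRPC4 channel at some tested dose, yielding a dose curve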)
[10] = target: Short transient receptor potential channel 6 (Mus musculus) (UniProt Q61143); assay: inhibition of mouse TRPC6 channel, confirmation, selectivity assay for TRPC4 inhibitor project, cell-based, HEK293, membrane potential dye, duplicate (AID 434948;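 active = active in primary screen and both duplicates, each dropping signal beyond three positive-control SD with fluorescence still positive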); conditions: HEK293 TRPC6, membrane potential dye fluorescence, at 10 µM, stimulated with maximal-effect acetylcholine; hits give high values
[11] = target: Short transient receptor potential channel 6 (Mus musculus) (UniProt Q61143); assay: activation of mouse TRPC6 channel, confirmation, selectivity assay for TRPC4 activator project, cell-based, HEK293, membrane potential dye, duplicate (AID 434950;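 active = membrane potential signal rise above negative control mean plus 3 SD in both duplicates, also active in the earlier TRPC4 screen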); conditions: HEK293 TRPC6, membrane potential fluorescence, at 10 µM; hits give high values
[12] = target: Short transient receptor potential channel 6 (Mus musculus) (UniProt Q61143); assay: TRPC6 potentiation by TRPC4 potentiator hits, confirmation, selectivity assay for TRPC4 potentiator project, HEK293 cells, membrane potential dye, duplicate (AID 434952;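 active = compound raising the membrane signal above positive-control mean plus 3 SD in both repeats, and a primary screen hit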); conditions: HEK293 TRPC6, membrane potential dye fluorescence, at 10 µM, maximal acetylcholine added after compound; hits give high values
[13] = target: Short transient receptor potential channel 4 (Mus musculus) (UniProt Q9QUQ5); assay: calcium flux activators in TRPC4/5HT1a cells, counter-screen for TRPC4 activator project, cell-based, second counter screen, HEK293 TRPC4/5HT1a, Fluo-4 (AID 434977;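 active = calcium signal rise above buffer-control mean plus 5 SD in both duplicates, and also a hit in the primary screen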); conditions: Fluo-4 calcium flux, at 10 µM; hits give high values
[14] = calcium flux inhibitors in TRPC4/5HT1a cells, confirmation, counter-screen for TRPC4 inhibitor project, cell-based, second counter screen, HEK293 TRPC4/5HT1a, Fluo-4 (AID 434978;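 active = primary screen active whose calcium signal fell more than 3 SD beyond the full-serotonin control mean in both duplicate plates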;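 note: serotonin given first at submaximal then at maximal dose after compound preincubation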); conditions: Fluo-4 calcium flux, at 10 µM, serotonin added to trigger calcium flux; hits give high values
[15] = tested on: TRPC4 (mouse), co-expressed with 5HT1a in HEK293; assay: calcium flux potentiators in TRPC4/5HT1a cells, confirmation, counter-screen for TRPC4 potentiator project, cell-based, second counter screen, HEK293 TRPC4/5HT1a, Fluo-4 (AID 434979;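 active = signal rise over 3 SD above mean of control wells given weak agonist, in both repeats and first screen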); conditions: Fluo-4 calcium flux, at 10 µM, serotonin added at its EC20 dose; hits give high values
[16] = calcium flux activation in mu-opioid HEK293 cells, confirmation, counter-screen for TRPC4 activator project, cell-based, HEK293 mu-opioid receptor line (AID 449723;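 active = hit in primary screen, with calcium signal over 5 SD above buffer well mean in both duplicates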;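 note: counter screen cells carry the mu-opioid receptor alone and lack TRPC4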); conditions: Fluo-4 calcium fluorescence, at 10 µM; hits give high values
[17] = calcium flux enhancement in mu-opioid HEK293 cells, confirmation, counter-screen for TRPC4 allosteric potentiator project, cell-based, HEK293 mu-opioid receptor line (AID 449724;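 active = calcium signal rise more than 3 SD above the low-dose agonist control mean, in both duplicate plates and the primary screen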); conditions: Fluo-4 calcium flux, at 10 µM, compound added before EC20 DAMGO stimulus; hits give high values

Measured: potentiation

Short transient receptor potential channel 4 (Mus musculus), sequence (Q9QUQ5 whole entry, looked up): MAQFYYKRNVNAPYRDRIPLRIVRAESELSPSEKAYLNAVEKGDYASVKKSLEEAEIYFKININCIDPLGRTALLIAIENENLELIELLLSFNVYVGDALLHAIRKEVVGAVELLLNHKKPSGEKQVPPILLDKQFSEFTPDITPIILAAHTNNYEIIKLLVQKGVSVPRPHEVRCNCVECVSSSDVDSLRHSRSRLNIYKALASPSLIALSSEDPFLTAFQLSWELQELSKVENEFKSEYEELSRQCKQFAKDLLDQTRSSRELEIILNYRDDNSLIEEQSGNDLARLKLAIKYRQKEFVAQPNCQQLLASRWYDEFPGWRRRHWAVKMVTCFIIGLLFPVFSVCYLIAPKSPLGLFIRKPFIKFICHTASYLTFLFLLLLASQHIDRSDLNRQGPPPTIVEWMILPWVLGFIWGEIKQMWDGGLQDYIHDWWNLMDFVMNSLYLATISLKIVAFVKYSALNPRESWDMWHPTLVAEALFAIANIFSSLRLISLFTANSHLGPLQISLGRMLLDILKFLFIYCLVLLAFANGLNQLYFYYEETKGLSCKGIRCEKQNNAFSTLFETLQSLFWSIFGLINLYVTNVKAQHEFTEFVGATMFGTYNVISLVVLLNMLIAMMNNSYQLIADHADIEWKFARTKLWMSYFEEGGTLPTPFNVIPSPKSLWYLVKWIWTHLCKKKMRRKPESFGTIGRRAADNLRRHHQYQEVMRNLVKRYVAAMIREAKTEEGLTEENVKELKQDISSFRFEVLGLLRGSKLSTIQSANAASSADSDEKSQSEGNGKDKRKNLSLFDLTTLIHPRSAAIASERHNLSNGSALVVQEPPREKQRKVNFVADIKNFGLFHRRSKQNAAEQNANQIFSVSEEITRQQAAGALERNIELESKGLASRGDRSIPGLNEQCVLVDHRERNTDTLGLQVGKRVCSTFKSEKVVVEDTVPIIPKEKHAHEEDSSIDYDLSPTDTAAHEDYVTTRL
Short transient receptor potential channel 6 (Mus musculus), sequence (Q61143 whole entry, looked up): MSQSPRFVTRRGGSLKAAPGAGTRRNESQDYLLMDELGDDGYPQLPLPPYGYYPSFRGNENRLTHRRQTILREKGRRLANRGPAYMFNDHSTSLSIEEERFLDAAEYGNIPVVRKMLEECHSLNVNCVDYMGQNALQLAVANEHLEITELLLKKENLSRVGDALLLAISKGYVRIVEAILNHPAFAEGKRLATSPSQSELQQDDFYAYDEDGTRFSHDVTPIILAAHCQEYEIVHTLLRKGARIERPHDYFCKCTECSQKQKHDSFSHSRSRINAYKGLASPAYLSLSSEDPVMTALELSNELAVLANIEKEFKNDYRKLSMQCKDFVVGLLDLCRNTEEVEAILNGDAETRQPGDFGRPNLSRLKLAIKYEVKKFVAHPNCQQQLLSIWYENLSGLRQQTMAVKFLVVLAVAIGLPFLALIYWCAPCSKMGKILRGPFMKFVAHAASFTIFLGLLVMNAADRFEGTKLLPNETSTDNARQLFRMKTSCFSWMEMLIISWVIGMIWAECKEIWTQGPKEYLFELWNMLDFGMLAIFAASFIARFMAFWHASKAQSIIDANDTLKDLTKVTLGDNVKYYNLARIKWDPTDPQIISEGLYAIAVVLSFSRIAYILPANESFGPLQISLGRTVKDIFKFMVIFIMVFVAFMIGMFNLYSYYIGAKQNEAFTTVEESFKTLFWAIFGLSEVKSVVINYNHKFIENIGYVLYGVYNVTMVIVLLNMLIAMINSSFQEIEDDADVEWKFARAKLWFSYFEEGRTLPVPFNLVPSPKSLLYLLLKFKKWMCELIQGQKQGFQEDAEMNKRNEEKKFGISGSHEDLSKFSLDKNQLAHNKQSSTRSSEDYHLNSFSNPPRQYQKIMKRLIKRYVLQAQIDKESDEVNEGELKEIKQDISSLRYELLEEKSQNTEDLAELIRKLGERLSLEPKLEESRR

CC(=O)c1ccc(N2CCN(C(=O)C3CCN(S(=O)(=O)c4ccc5c(c4)CC(C)N5C(=O)C4CC4)CC3)CC2)cc1 (centres undefined)
active: [4] 9% | [15] 14.8%
inactive: [1] | [2] | [3] | [5] | [6] | [7] | [8] | [9] | [10] | [11] | [12] | [13] | [14] | [16] | [17]

CCOCCCn1c(=S)[nH]c2cc(C(=O)NCCCN(CC)CC)ccc2c1=O
active: [3] 18% | [4] 10% | [15] 16.1%
inactive: [1] | [2] | [5] | [6] | [7] | [8] | [9] | [10] | [11] | [12] | [13] | [14] | [16] | [17]

COc1ccc(N=C2SCC(=O)N2Cc2ccccc2)cc1
inactive: [1] | [2] | [3] | [4] | [5] | [6] | [7] | [8] | [9] | [10] | [11] | [12] | [13] | [14] | [15] | [16] | [17]

CCOC(=O)c1c(C)n(C)c2ccc(OCC(O)CNCCc3ccccc3)cc12 (centres undefined)
inactive: [1] | [2] | [3] | [4] | [5] | [6] | [7] | [8] | [9] | [10] | [11] | [12] | [13] | [14] | [15] | [16] | [17]

CN1CCN(Cc2cccc(Oc3ccc(Cl)cc3)c2)CC1
active: [3] 22% | [15] 15.1%
inactive: [1] | [2] | [4] | [5] | [6] | [7] | [8] | [9] | [10] | [11] | [12] | [13] | [14] | [16] | [17]

CCN1CCCC1CNCc1ccc(Cl)cc1Cl (centres undefined)
inactive: [1] | [2] | [5] | [6] | [7] | [8] | [9] | [10] | [11] | [12] | [13] | [14] | [16] | [17]
active: [3] 11% | [4] 8% | [15] 12.9%

Cc1ccc(NC(=O)Nc2cccc([N+](=O)[O-])c2)nc1
active: [3] 12% | [15] 24.5%
inactive: [1] | [2] | [4] | [5] | [6] | [7] | [8] | [9] | [10] | [11] | [12] | [13] | [14] | [16] | [17]

Reference: PubChem BioAssay
